Measured values taken from PubChem BioAssay AID1159580 (chemical genetic matrix, 2015).
The whole screen tested about 5,500 compounds, of which about 2,000 (36%) were called active. About 18% were inconclusive and are not listed. Rule as the data show it: active = normalized growth mostly below about 0.91 (no sharp cut-off); inconclusive = no clear call, values can overlap the other calls; inactive = mostly above about 0.92. The list shows a part of the results.

Assay: chemical genetic growth profiling, strain panel (AID 1159580);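 also: tested at 20 µM; growth read once vehicle control cultures reached saturation at 30 °C; 1 = growth at the plate median or of vehicle wells; lower values mean less growth of the strain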
Details: growth OD

Measured: normalized growth

CNC(=O)O/N=C(\C)SC
inactive: S. cerevisiae deletion strains, locus YJR075W, strain HOC1, stronger effect = lower value 0.99 | S. cerevisiae deletion strains, locus YKL009W, strain mrt4, stronger effect = lower value 1.02 | S. cerevisiae deletion strains, locus YKL068W, stronger effect = lower value 0.986 | S. cerevisiae deletion strains, locus YKL085W, strain MDH1 (second series), stronger effect = lower value 0.985 | S. cerevisiae deletion strains, locus YKL085W, strain MDH1, stronger effect = lower value 0.985 | S. cerevisiae deletion strains, locus YKL160W, strain elf1, stronger effect = lower value 1 | S. cerevisiae deletion strains, locus YKL190W, strain CNB1, stronger effect = lower value 1 | S. cerevisiae deletion strains, locus YKR001C, strain vps1, stronger effect = lower value 0.999 | S. cerevisiae deletion strains, locus YKR026C, strain gcn3, stronger effect = lower value 0.999 | S. cerevisiae deletion strains, locus YKR091W, strain srl3, stronger effect = lower value 1 | S. cerevisiae deletion strains, locus YLL001W, strain dnm1, stronger effect = lower value 1 | S. cerevisiae deletion strains, locus YLL026W, stronger effect = lower value 1 | S. cerevisiae deletion strains, locus YLL041C, strain sdh2, stronger effect = lower value 0.999 | S. cerevisiae deletion strains, locus YLR027C, strain aat2, stronger effect = lower value 0.987 | S. cerevisiae deletion strains, locus YLR039C, strain RIC1, stronger effect = lower value 1.01 | S. cerevisiae deletion strains, locus YLR058C, strain SHM2, stronger effect = lower value 1.01 | S. cerevisiae deletion strains, locus YLR102C, strain apc9, stronger effect = lower value 0.99 | S. cerevisiae deletion strains, locus YLR113W, strain HOG1, stronger effect = lower value 1.01 | S. cerevisiae deletion strains, locus YLR221C, strain rsa3, stronger effect = lower value 1 | S. cerevisiae deletion strains, locus YLR258W, strain gsy2, stronger effect = lower value 0.994 | S. cerevisiae deletion strains, locus YLR262C, strain YPT6 (second series), stronger effect = lower value 1.03 | S. cerevisiae deletion strains, locus YLR262C, strain YPT6, stronger effect = lower value 1.05 | S. cerevisiae deletion strains, locus YLR268W, strain sec22, stronger effect = lower value 0.994 | S. cerevisiae deletion strains, locus YLR320W, strain mms22, stronger effect = lower value 0.995 | S. cerevisiae deletion strains, locus YLR330W, strain CHS5, stronger effect = lower value 1.01 | S. cerevisiae deletion strains, locus YLR342W, strain FKS1 (second series), stronger effect = lower value 1.02 | S. cerevisiae deletion strains, locus YLR342W, strain FKS1, stronger effect = lower value 0.997 | S. cerevisiae deletion strains, locus YLR357W, strain rsc2, stronger effect = lower value 0.983 | S. cerevisiae deletion strains, locus YLR370C, strain arc18, stronger effect = lower value 1 | S. cerevisiae deletion strains, locus YLR371W, strain rom2, stronger effect = lower value 0.98 | S. cerevisiae deletion strains, locus YLR384C, strain iki3, stronger effect = lower value 1 | S. cerevisiae deletion strains, locus YLR418C, strain cdc73, stronger effect = lower value 1.01 | S. cerevisiae deletion strains, locus YML016C, strain PPZ1, stronger effect = lower value 1.01 | S. cerevisiae deletion strains, locus YML032C, strain rad52, stronger effect = lower value 0.981 | S. cerevisiae deletion strains, locus YML120C, strain ndi1, stronger effect = lower value 1.01 | S. cerevisiae deletion strains, locus YML124C, strain tub3, stronger effect = lower value 0.978 | S. cerevisiae deletion strains, locus YMR058W, strain fet3, stronger effect = lower value 1 | S. cerevisiae deletion strains, locus YMR078C, strain ctf18, stronger effect = lower value 0.985 | S. cerevisiae deletion strains, locus YMR125W, strain sto1, stronger effect = lower value 0.999 | S. cerevisiae deletion strains, locus YMR129W, stronger effect = lower value 0.999 | S. cerevisiae deletion strains, locus YMR205C, strain PFK2, stronger effect = lower value 1.01 | S. cerevisiae deletion strains, locus YMR223W, strain ubp8, stronger effect = lower value 0.991 | S. cerevisiae deletion strains, locus YMR231W, strain pep5, stronger effect = lower value 0.982 | S. cerevisiae deletion strains, locus YMR263W, strain SAP30, stronger effect = lower value 1.02 | S. cerevisiae deletion strains, locus YMR307W, strain GAS1, stronger effect = lower value 1.02 | S. cerevisiae deletion strains, locus YNL067W, strain RPL9B, stronger effect = lower value 1.01 | S. cerevisiae deletion strains, locus YNL071W, strain lat1, stronger effect = lower value 1.01 | S. cerevisiae deletion strains, locus YNL128W, strain TEP1, stronger effect = lower value 1.01 | S. cerevisiae deletion strains, locus YNL153C, strain GIM3, stronger effect = lower value 0.996 | S. cerevisiae deletion strains, locus YNL183C, strain NPR1, stronger effect = lower value 0.997 | S. cerevisiae deletion strains, locus YNL209W, strain ssb2, stronger effect = lower value 0.996 | S. cerevisiae deletion strains, locus YNL233W, strain BNI4, stronger effect = lower value 1.03 | S. cerevisiae deletion strains, locus YNL248C, strain rpa49, stronger effect = lower value 1 | S. cerevisiae deletion strains, locus YNL250W, strain rad50, stronger effect = lower value 0.974 | S. cerevisiae deletion strains, locus YNL271C, strain bni1, stronger effect = lower value 0.991 | S. cerevisiae deletion strains, locus YNL298W, strain CLA4, stronger effect = lower value 0.988 | S. cerevisiae deletion strains, locus YNL307C, strain MCK1, stronger effect = lower value 0.981 | S. cerevisiae deletion strains, locus YNL322C, strain KRE1 (second series), stronger effect = lower value 0.995 | S. cerevisiae deletion strains, locus YNL322C, strain KRE1, stronger effect = lower value 1.01 | S. cerevisiae deletion strains, locus YNR049C, strain mso1, stronger effect = lower value 0.998 | S. cerevisiae deletion strains, locus YNR052C, strain pop2, stronger effect = lower value 0.988 | S. cerevisiae deletion strains, locus YOL006C, strain TOP1, stronger effect = lower value 1.07 | S. cerevisiae deletion strains, locus YOL012C, strain htz1 0.858 | S. cerevisiae deletion strains, locus YOL147C, strain pex11, stronger effect = lower value 0.976 | S. cerevisiae deletion strains, locus YOR001W, strain rrp6, stronger effect = lower value 0.989 | S. cerevisiae deletion strains, locus YOR061W, strain CKA2, stronger effect = lower value 1.01 | S. cerevisiae deletion strains, locus YOR069W, strain VPS5, stronger effect = lower value 1 | S. cerevisiae deletion strains, locus YOR070C, strain gyp1, stronger effect = lower value 0.995 | S. cerevisiae deletion strains, locus YOR080W, strain dia2, stronger effect = lower value 0.996 | S. cerevisiae deletion strains, locus YOR083W, strain WHI5, stronger effect = lower value 1 | S. cerevisiae deletion strains, locus YOR106W, strain vam3, stronger effect = lower value 1.01 | S. cerevisiae deletion strains, locus YOR136W, strain idh2, stronger effect = lower value 0.978 | S. cerevisiae deletion strains, locus YOR144C, strain elg1, stronger effect = lower value 0.977 | S. cerevisiae deletion strains, locus YOR184W, strain ser1, stronger effect = lower value 0.993 | S. cerevisiae deletion strains, locus YOR231W, strain MKK1, stronger effect = lower value 1.05 | S. cerevisiae deletion strains, locus YOR265W, strain rbl2, stronger effect = lower value 1.02 | S. cerevisiae deletion strains, locus YOR270C, strain vph1, stronger effect = lower value 1.02 | S. cerevisiae deletion strains, locus YOR290C, strain snf2, stronger effect = lower value 0.981 | S. cerevisiae deletion strains, locus YOR316C, strain cot1, stronger effect = lower value 0.983 | S. cerevisiae deletion strains, locus YPL051W, strain arl3, stronger effect = lower value 1.02 | S. cerevisiae deletion strains, locus YPL055C, strain LGE1, stronger effect = lower value 1.03 | S. cerevisiae deletion strains, locus YPL078C, strain atp4, stronger effect = lower value 0.997 | S. cerevisiae deletion strains, locus YPL106C, strain sse1, stronger effect = lower value 0.982 | S. cerevisiae deletion strains, locus YPL240C, strain hsp82, stronger effect = lower value 0.998 | S. cerevisiae deletion strains, locus YPL241C, strain CIN2, stronger effect = lower value 1 | S. cerevisiae deletion strains, locus YPL256C, strain CLN2, stronger effect = lower value 1.05 | S. cerevisiae deletion strains, locus YPR119W, strain clb2, stronger effect = lower value 0.985 | S. cerevisiae deletion strains, locus YPR141C, strain kar3, stronger effect = lower value 0.989 | S. cerevisiae deletion strains, locus YPR163C, strain tif3, stronger effect = lower value 0.976 | S. cerevisiae deletion strains, locus YPR167C, strain met16, stronger effect = lower value 0.986 | S. cerevisiae deletion strains, strain wtn01, stronger effect = lower value 0.997 | S. cerevisiae strains, strain wild type, stronger effect = lower value 1
